The results in this text go back to ChEMBL document CHEMBL3988442, “University of Dundee, Small-Polar-MMV Screening Library” (2021).

What all share (set-up): scale not given: direction of the effect not stated beside the values
In experiment [1] the target is Protein translocase subunit SecA (Escherichia coli (strain K12)) (UniProt P10408). In words: Assay to Identify E. coli SecA ATPase Inhibitors. It counts as functional. To be noted: 30 µM.
The target in experiment [2] is T1, Ubiquitin-activating enzyme e1, putative (Leishmania donovani (strain BPK282A1)) (UniProt E9BSI1).
T1 sequence (whole entry): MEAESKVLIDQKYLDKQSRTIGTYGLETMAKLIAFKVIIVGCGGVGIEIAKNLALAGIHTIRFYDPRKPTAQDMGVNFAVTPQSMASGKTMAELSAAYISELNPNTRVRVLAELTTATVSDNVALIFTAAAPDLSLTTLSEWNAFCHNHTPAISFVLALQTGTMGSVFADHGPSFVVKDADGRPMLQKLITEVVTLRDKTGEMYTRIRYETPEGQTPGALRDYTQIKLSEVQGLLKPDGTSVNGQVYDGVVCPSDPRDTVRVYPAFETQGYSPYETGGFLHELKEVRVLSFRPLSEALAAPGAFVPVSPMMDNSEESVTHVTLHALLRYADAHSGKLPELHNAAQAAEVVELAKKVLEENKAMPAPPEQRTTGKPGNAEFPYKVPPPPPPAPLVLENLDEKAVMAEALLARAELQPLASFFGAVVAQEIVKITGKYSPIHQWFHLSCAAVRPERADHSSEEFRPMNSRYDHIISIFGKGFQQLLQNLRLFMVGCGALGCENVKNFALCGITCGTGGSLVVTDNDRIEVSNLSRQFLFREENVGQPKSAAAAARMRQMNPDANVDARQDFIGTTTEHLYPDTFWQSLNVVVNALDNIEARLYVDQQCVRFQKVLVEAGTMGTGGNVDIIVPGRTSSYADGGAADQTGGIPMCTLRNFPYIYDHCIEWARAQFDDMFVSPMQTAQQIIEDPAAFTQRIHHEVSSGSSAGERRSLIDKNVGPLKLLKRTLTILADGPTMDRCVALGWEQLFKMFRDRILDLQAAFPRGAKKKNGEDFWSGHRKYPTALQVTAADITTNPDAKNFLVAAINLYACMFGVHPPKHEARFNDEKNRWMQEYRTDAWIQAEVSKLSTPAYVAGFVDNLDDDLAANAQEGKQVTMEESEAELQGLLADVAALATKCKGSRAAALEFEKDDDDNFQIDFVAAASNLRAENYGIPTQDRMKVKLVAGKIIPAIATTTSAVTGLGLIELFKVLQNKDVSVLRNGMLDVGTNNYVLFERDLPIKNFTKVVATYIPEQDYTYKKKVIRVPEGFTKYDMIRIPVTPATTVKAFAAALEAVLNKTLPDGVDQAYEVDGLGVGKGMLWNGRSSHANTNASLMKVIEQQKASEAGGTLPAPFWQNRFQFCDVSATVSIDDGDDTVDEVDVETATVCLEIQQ
Put plainly: Leishmania donovani Ubiquitin Activating Enzyme (LdE1). It counts as functional. To be noted: 30 µM.

Experiment [3] deals with Sialic acid-binding Ig-like lectin 9 (Homo sapiens) (UniProt Q9Y336). In words: Hs-Siglec9 ALPHAscreen SOP 20170721. Particulars: 10 µM. A general note: In Alpha technology, singlet oxygen from a donor bead excites a nearby acceptor bead.
Sialic acid-binding Ig-like lectin 9 (Homo sapiens), sequence (Q9Y336 whole entry): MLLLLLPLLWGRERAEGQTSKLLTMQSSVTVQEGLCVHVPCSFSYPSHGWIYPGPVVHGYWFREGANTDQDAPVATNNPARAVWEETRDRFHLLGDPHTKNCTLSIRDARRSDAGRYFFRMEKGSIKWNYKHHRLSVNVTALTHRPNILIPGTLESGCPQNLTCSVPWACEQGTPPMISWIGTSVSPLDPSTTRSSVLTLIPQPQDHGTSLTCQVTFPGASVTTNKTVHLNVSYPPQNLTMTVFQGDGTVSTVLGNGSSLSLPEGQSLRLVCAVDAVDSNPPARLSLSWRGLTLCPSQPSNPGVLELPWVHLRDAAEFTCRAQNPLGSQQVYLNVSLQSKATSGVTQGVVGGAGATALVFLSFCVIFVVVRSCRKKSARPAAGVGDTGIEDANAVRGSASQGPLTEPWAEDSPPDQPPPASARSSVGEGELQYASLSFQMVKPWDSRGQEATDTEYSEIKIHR
Experiment [4] concerns Trypanosoma cruzi. Put plainly: Trypanosoma cruzi phosphomannomutase and mannose-1-phosphate guanylyltransferase assay. Format: functional. Particulars: 10 µM.
Experiment [5] concerns the target T2, Arginase-2, mitochondrial (Homo sapiens) (UniProt P78540).
T2 sequence (whole entry): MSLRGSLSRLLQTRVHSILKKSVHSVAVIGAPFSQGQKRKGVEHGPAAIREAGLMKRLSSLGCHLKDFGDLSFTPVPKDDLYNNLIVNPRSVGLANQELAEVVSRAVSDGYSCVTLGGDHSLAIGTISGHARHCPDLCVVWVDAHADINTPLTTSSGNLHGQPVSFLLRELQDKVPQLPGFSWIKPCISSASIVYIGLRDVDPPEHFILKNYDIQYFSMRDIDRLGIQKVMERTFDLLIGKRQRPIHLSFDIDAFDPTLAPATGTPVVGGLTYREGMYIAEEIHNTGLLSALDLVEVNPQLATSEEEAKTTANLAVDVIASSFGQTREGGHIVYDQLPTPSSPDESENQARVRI
In words: in vitro enzyme assay to detect the production of urea directly proportional to the activity of Arginase II. Also: in the data most compounds retested in dose-response had high values. Format: functional. Particulars: 33.3 µM.

For experiment [6], the target named is T3, Proteasome subunit beta (Trypanosoma cruzi) (UniProt O96673).
T3 sequence (whole entry): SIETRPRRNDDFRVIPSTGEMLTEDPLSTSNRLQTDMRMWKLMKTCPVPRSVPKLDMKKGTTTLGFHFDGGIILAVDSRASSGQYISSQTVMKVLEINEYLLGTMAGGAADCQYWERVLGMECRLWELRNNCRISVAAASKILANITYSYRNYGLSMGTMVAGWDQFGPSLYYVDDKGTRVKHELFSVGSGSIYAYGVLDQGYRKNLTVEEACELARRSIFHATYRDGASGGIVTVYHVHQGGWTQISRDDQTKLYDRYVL
In words: Trypanosoma cruzi proteasome chymotrypsin-like activity (TcProtChymo) assay. Also: in the data most compounds retested in dose-response had high values. It counts as functional. Particulars: 9.37 µM.

The species entered for experiment [7] is Homo sapiens. In words: To identify inhibition of the IFN signalling (Jak-Stat) pathway via expression of an eGFP reporter gene under the control of an IFN-stimulated response element (ISRE) containing MxA promoter. It counts as functional. Particulars: 30 µM.
In experiment [8] the target is T4, Tyrosyl-tRNA synthetase, putative (Trypanosoma cruzi (strain CL Brener)) (UniProt Q4DSP6).
T4 sequence (whole entry): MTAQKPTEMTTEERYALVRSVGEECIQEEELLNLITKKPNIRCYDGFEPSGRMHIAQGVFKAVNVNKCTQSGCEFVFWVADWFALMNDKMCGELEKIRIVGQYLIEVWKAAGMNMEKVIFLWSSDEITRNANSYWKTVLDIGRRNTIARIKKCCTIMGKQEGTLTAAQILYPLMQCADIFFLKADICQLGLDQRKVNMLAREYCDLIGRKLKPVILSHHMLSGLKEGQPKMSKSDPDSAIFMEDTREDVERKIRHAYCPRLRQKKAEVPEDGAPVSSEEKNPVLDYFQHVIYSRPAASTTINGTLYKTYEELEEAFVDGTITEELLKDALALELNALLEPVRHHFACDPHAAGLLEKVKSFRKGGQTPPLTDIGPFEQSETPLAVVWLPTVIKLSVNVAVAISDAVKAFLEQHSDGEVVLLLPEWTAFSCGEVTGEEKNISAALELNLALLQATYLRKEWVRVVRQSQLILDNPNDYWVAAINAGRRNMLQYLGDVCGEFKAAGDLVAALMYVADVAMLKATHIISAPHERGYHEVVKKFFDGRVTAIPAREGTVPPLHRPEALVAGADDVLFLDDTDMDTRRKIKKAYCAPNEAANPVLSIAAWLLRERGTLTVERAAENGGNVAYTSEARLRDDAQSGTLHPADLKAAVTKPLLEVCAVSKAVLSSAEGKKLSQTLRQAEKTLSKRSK
In words: Trypanosoma cruzi tyrosyl tRNA synthetase (TcYRS) _High Tyrosine SOP. Also: in the data most compounds retested in dose-response had high values. It counts as functional. To be noted: 30 µM.

Experiment [9] has as its target T4, Tyrosyl-tRNA synthetase, putative (Trypanosoma cruzi (strain CL Brener)). In words: Trypanosoma cruzi tyrosyl tRNA synthetase (TcYRS) SOP. It counts as functional. To be noted: 30 µM.
Experiment [10] has as its target Chromo domain-containing protein 1 (Saccharomyces cerevisiae (strain ATCC 204508 / S288c) (Baker's yeast)) (UniProt P32657). In words: ScCHD-1 Enzyme Inhibition Assay. Also: in the data most compounds retested in dose-response had high values. Format: functional. Particulars: 30 µM.

The structures appear in SMILES notation. For some assays here: Potency and affinity values are given separately.

Protein translocase subunit SecA (Escherichia coli (strain K12)), sequence (P10408 whole entry): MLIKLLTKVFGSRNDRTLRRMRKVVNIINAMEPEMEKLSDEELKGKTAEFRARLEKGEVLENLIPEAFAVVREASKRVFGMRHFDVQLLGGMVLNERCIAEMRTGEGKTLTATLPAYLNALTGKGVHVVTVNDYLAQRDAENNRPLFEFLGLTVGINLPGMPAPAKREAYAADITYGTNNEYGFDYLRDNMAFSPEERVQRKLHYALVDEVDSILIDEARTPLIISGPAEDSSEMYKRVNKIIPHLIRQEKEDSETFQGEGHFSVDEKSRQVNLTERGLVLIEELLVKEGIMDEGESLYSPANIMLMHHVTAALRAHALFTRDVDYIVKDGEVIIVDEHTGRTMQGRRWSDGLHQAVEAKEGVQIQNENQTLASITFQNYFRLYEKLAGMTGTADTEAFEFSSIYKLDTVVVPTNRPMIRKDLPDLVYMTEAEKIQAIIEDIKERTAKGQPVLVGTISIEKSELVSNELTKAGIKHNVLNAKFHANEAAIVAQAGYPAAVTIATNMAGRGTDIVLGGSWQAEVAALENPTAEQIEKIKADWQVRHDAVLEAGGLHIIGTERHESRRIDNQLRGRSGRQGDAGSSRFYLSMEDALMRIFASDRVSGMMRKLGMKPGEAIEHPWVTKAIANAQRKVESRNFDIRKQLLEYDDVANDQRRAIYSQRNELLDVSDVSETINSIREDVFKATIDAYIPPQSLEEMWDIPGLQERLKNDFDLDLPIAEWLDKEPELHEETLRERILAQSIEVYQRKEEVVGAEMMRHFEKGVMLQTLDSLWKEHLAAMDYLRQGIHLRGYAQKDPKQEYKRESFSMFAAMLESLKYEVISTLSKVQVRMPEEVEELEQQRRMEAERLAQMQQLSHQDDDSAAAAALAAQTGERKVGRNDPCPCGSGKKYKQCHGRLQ
Chromo domain-containing protein 1 (Saccharomyces cerevisiae (strain ATCC 204508 / S288c) (Baker's yeast)), sequence (P32657 whole entry, the tested form may be a part): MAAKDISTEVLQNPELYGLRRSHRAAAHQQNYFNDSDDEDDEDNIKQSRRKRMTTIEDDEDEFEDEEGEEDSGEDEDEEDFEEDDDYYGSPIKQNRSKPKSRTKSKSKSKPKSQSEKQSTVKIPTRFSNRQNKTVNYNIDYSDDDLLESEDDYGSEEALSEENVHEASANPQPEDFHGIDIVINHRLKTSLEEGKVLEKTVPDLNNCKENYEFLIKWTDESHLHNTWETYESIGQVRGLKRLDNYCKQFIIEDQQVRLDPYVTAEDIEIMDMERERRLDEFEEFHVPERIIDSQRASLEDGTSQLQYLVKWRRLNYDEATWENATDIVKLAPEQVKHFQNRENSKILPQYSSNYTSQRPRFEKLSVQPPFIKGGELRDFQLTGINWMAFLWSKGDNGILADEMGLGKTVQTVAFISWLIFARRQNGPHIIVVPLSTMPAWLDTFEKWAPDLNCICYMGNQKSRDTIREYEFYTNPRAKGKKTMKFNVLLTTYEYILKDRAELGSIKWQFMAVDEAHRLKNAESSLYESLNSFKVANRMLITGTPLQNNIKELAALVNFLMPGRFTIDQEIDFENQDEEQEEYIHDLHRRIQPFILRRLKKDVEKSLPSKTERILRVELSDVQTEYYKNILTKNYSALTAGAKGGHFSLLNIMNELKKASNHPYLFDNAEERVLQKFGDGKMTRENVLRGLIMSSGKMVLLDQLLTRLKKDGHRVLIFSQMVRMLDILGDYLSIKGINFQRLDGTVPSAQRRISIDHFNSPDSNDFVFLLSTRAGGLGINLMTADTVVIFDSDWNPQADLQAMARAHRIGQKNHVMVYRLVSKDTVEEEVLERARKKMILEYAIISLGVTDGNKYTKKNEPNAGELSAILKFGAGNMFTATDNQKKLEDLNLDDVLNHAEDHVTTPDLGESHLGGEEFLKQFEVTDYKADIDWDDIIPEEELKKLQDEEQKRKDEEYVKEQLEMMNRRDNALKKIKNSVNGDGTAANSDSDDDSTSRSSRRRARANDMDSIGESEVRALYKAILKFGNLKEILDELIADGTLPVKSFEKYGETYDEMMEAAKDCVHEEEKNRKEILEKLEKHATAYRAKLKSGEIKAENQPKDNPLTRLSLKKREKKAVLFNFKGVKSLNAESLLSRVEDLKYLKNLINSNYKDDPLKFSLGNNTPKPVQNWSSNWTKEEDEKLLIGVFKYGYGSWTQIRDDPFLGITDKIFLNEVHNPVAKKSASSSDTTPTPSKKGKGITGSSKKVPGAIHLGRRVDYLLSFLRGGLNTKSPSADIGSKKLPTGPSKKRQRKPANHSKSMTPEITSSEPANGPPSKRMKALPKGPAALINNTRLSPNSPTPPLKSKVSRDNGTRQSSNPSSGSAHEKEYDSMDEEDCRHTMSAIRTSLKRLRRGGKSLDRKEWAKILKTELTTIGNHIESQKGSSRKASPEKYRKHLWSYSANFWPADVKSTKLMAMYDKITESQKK

`CCN1CCN(c2ccc(CNC(=O)c3c(C)noc3C)cn2)CC1`: the Percent Effect in experiment [1] was -1.13%; in experiment [2] it was 21.3%; in experiment [3], -5.5%; in experiment [4], 3.01%; in experiment [5], 2.66%; in experiment [6] it was 23.8%. The Percent Effect in [7] is 1.82%; in [8] it was 1.58%; in [9], 15.4%; in [10], -14.6%.

For `CCn1ccnc1CN1CCN(CC(O)Cn2cccn2)CC1` (stereo not given), the Percent Effect in [1] is -5.85%; in [2] it was 0%; in experiment [3], -2.48%; in [4], -1.97%; in experiment [5], -4.51%; in experiment [6], 11%. Besides, the Percent Effect in [7] is 18.6%; in experiment [8], -0.478%; in experiment [9] it was 6.02%; in [10] it was 1.41%.

Take `CCc1nc(C)c(C(=O)NCCN2CCN(C(C)=O)CC2)s1`: the Percent Effect in [1] is -2.42%; in experiment [2], 10.4%; in experiment [3], 4.38%; in experiment [4], -0.373%; in experiment [5], 1.43%; in experiment [6] it was -0.702%. Besides, the Percent Effect is 15.7% in experiment [7], 7.84% in experiment [8], 21.2% in experiment [9] and -6.18% in experiment [10].

For `CC(C)c1cc(NC(=O)CN2CCC(N3CCNC3=O)CC2)on1`, the Percent Effect is -2.95% in experiment [1]; 15.6% in experiment [2]; 8.63% in experiment [3]; -6.16% in experiment [4]; 1.02% in experiment [5]; 0.877% in experiment [6]. For the same compound, the Percent Effect was 23.3% in experiment [7], 5.88% in experiment [8], 11.8% in experiment [9] and -7.14% in experiment [10].

`CCC1CN(C(=O)NCCOc2ccc3c(c2)OCO3)CCO1` (stereo not given): the Percent Effect is 1.77% in experiment [1]; 18.2% in experiment [2]; -3.28% in experiment [3]; -3.36% in experiment [4]; 5.53% in [5]; 15.4% in experiment [6]. Further, the Percent Effect in experiment [7] was 1.58%; in experiment [8], 4.9%; in experiment [9], 16.5%; in experiment [10], -6.67%.

As for `CC(C)CCCNC(=O)Nc1ccc(F)c(C(N)=O)c1`, the Percent Effect was -0.324% in experiment [1]; 23.4% in experiment [2]; 0.112% in [3]; 2.61% in experiment [4]; -6.76% in [5]; 12.3% in [6]. In addition, the Percent Effect was 14.9% in [7], 6.86% in experiment [8], 30.6% in experiment [9] and -10.9% in [10].

For `c1ccc(CCNC2CCc3ncnn3C2)nc1` (stereo not given), the Percent Effect in experiment [1] is -0.356%; in [2], 18.2%; in [3], -2.1%; in [4] it was -0.373%; in [5], -1.84%; in experiment [6], 11.8%. In addition, the Percent Effect in experiment [7] was 8.49%; in experiment [8], 11.8%; in experiment [9], 23.5%; in [10], -9.93%.

With `CCc1ccc(S(=O)(=O)N2CCC3(CC(C(=O)NC)=NO3)C2)cc1` (stereo not given), the Percent Effect in experiment [1] was -3.25%; in experiment [2], 1.3%; in experiment [3] it was 3.29%; in experiment [4], 5.36%; in experiment [5] it was -4.05%; in experiment [6], 4.68%. Also, the Percent Effect was -7.8% in [7], 1.58% in experiment [8], 5.13% in [9] and 0.139% in experiment [10].

Take `CCc1nc(C2CCCN2C(=O)c2cc(C3CC3)[nH]n2)no1` (stereo not given): the Percent Effect in [1] is -3.71%; in experiment [2], 5.33%; in experiment [3], -4.76%; in experiment [4] it was -5.02%; in [5], 1.77%; in [6] it was -1.44%. The Percent Effect was 12.6% in [7], 3.68% in experiment [8], 5.13% in experiment [9] and -6.15% in [10].

For `CC(C)NC(=O)N1C[C@H]2C[C@H](C(=O)NCc3ccccc3)[C@@H](C1)O2`, the Percent Effect is -5.17% in experiment [1]; -103% in experiment [2]; -0.747% in [3]; -5.16% in [4]; -5.67% in [5]; 8.74% in experiment [6]. Further, the Percent Effect in [7] was found to be 8.32%; in experiment [8], 3.68%; in experiment [9], 7.69%; in [10], 3.3%.

As to `Cc1noc(C)c1C(=O)N1CC[C@H]2C[C@@H](c3ccncn3)O[C@@H]2C1`, the Percent Effect is -7.73% in experiment [1]; 6.49% in experiment [2]; 0.544% in [3]; -1.46% in [4]; -2.43% in [5]; 11.7% in experiment [6]. Also, the Percent Effect in experiment [7] was -4.26%; in experiment [8], 5.79%; in [9], 15.4%; in [10] it was -2%.
